In PubChem BioAssay AID602281 (The Scripps Research Institute Molecular Screening Center, 2012):
Out of some 360,000 compounds screened, about 2,900 (0.81%) were called active.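 Rule for the calls: active = inhibition above the mean inhibition across every tested compound plus 3 SD (cut at about 22% in these data); inactive = the rest.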 The entries come from a sample that favours actives as a whole.

Biological target: Perilipin-5 (Homo sapiens) + 1-acylglycerol-3-phosphate O-acyltransferase ABHD5 (Homo sapiens) (UniProt Q00G26+Q8WTS1)
Assay: ABHD5-PLIN5 interaction inhibitors, primary screen, cell lysate, split luciferase complementation, luminescence (AID 602281);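 note: 0% = DMSO only wells and the 100% control is not disclosed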
Conditions: Split G. princeps luciferase complementation, 4 h, at 4 µM, active compounds read high

Chain of Perilipin-5 (Homo sapiens) + 1-acylglycerol-3-phosphate O-acyltransferase ABHD5 (Homo sapiens) (Q00G26 whole entry, looked up): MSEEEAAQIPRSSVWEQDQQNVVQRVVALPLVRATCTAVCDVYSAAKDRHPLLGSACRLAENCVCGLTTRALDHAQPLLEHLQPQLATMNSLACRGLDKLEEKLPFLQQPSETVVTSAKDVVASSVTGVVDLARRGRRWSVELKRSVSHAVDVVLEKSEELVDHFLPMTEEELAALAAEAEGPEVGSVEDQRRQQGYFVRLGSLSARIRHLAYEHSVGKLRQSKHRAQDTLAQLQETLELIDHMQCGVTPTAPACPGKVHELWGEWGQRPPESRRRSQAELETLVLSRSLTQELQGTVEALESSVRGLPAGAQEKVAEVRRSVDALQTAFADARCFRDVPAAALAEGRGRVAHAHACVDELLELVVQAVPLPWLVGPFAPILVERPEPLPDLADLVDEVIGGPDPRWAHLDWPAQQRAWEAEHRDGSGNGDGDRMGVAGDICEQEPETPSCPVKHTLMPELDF
Chain of Perilipin-5 (Homo sapiens) + 1-acylglycerol-3-phosphate O-acyltransferase ABHD5 (Homo sapiens) (Q8WTS1 whole entry, looked up): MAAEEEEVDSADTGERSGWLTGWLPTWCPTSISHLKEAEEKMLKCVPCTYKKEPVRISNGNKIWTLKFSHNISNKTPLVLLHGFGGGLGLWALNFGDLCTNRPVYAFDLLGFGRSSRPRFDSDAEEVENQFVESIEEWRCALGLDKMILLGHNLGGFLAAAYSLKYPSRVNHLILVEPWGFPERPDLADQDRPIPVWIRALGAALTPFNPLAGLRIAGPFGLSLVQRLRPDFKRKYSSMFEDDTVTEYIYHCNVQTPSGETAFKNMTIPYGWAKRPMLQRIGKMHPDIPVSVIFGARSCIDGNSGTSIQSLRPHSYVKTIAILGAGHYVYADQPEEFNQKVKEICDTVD

inhibition, active:
COc1ccc(-n2cc(CNC3CCOCC3)c(-c3cccc(F)c3)n2)cc1 24.7%
O=[N+]([O-])/C=C/c1ccc2c(ccn2Cc2ccccc2)c1 92%
COc1ccc(/C(O)=C2\C(=O)C(=O)N(Cc3ccco3)C2c2ccc(OC)cc2OC)cc1 (configuration not stated) 28.9%
O=C(NCCOCc1ccc(Cl)cc1)c1ncn[nH]1 24.2%
CCCCOC(=O)CNc1nnc(SCC(=O)OCC)[nH]c1=O 55.4%
Cc1nc(-c2ccccc2)sc1C(=O)/C=C/c1ccccc1 36%
COc1cccc2sc(N(CCCN(C)C)C(=O)C(c3ccccc3)c3ccccc3)nc12 43.5%
C=C1C(=O)[C@]23C[C@H]1CCC2[C@@]1(C)C(C[C@@H]3O)[C@](C)(C(=O)O)CC[C@@H]1O (some centres not stated) 36.1%
Cc1ccc(CS(=O)(=O)c2ncc(Cl)c(C(=O)Nc3nnc(C)s3)n2)cc1 43.2%
COC(=O)/C=C\C(=O)Nc1cccc([N+](=O)[O-])c1 41%
O=C(CSc1nnc(-c2cccnc2)n1Cc1ccco1)c1ccc(Cl)cc1 22.5%
CCc1ccc(NC(=O)CSc2nnc(-c3cnccn3)n2Cc2ccco2)cc1 23.2%
Cn1c2ccccc2c(=O)c2c(=O)n(Cc3ccco3)c(COc3ccccc3)nc21 40.1%
OC(CNCC1CCCO1)Cn1c2ccc(Br)cc2c2cc(Br)ccc21 (configuration not stated) 27.7%
Cc1ccc(NC(=O)Cn2sc3ccccc3c2=O)cc1 71.6%
Cc1cccc(C)c1NC(=O)C(c1cccc2ccccc12)n1c(=O)c(-c2ccco2)nc2ccccc21 (configuration not stated) 71.4%
Cc1cc2nc(-c3ccco3)c(Cc3cccc(F)c3)n2c(C)c1Br 23.1%
COc1ccccc1C1/C(=C(/O)c2ccc(C)cc2)C(=O)C(=O)N1Cc1ccco1 (configuration not stated) 28.4%
Cc1cc(C)nc(S/C=C/C(=O)c2ccccc2)n1 65.4%

inhibition, inactive:
CC1CCCCC1NC(=O)CSc1nnc(-c2ccncc2)n1CCCN(C)C (configuration not stated) 3.79%
O=C(N[C@H]1C/C=C\C(c2cccc(F)c2)N(Cc2ccccc2)C(=O)C1)OCC1c2ccccc2-c2ccccc21 (some centres not stated) -1.93%
COc1ccc(CN2CCN(Cc3cn(C)nc3-c3ccccc3)CC2CCO)c(C)c1C (configuration not stated) 8.28%
CCCCCCNC(=O)O[C@H]1CN(C(=O)OC(C)C)N(C(=O)OC(C)C)[C@@H]2CN(S(=O)(=O)c3ccc(C)cc3)C[C@]12O -9.24%
CCCCCCN1CCN(C2CN(Cc3cn(CCCCCC)nn3)S(=O)(=O)C2)CC1 (configuration not stated) -2.61%
O=C(COC(=O)c1ncc(Cl)c(Cl)c1Cl)NCc1cccs1 0.28%
CC(C)[C@H](NC(=O)c1ccc(F)cc1)C(=O)OCC(=O)NC(=O)c1cccn1C -4.59%
O=Cc1ccc(OCc2cn3ccccc3n2)cc1 -8.56%
C/C(=C\c1ccccc1)C1NC(=O)c2c(sc3c2CCCC3)N1 (configuration not stated) -8.89%
CCOC(=O)C(Cc1ccc(N)cc1)N1C(=O)c2ccccc2C1=O (configuration not stated) -1%
COc1ccc(C2OC(CCc3ccccc3)Cc3[nH]c(=S)[nH]c(=O)c32)cc1 (configuration not stated) -6.49%
O=C(O)c1ccc(S(=O)(=O)N2CCC(Cc3ccccc3)CC2)cc1 -8.86%
COC(C[C@H](O)CC(=O)[C@@H](C)OCc1ccccc1)OC 2.47%
O=C(CCCOc1ccccc1)NCc1ccco1 -2.47%
CC1CCCC(NC(=O)COC(=O)c2ccccc2C(=O)N(C)C2CCCCC2)C1C (configuration not stated) 1.5%
Cc1c(NC(=O)c2cc(-c3ccc(Cl)s3)nc3ccccc23)c(=O)n(-c2ccccc2)n1C 0.07%
Cc1cc(O)ccc1-c1cc(C(=O)NCc2cc(C(F)(F)F)cc(C(F)(F)F)c2)[nH]n1 -13.6%
O=C(NCCS(=O)(=O)NCc1ccc(Cl)cc1)c1ccccc1 -6.46%
CCCCn1c(N)c(N(CCOC)C(=O)c2cccc(S(=O)(=O)N(C)c3ccccc3)c2)c(=O)[nH]c1=O -4.97%
O=C(Nc1ccc(F)cc1)C(CCc1ccccc1)N1CCN(CC(=O)N2CCCC2)CC1 (configuration not stated) -3.25%
CCN(C(=O)COC(=O)c1cc(NS(=O)(=O)c2ccc(Cl)c([N+](=O)[O-])c2)ccc1O)C1CCCCC1 -3.6%
COc1ccc(C(=O)/C=C/c2ccc(-c3ccccc3)cc2)cc1CSCC(=O)O 14.9%
c1ccc(-c2c[nH]c(-c3ccccc3)c2)cc1 -5.36%
OC(c1ccccc1)(c1ccccc1)C1CCN(CCCOc2ccccc2)CC1 4.12%
CCOC(=O)CCC(=O)OCC(=O)NC(C)C1CC2CCC1C2 (configuration not stated) -2.3%
COc1cc(C(O)c2nc(-c3cccc(C(=O)O)c3)cs2)ccc1F (configuration not stated) 7.06%
Cc1cc(C)cc(OCC(=O)NCc2cc(C)nc3ccccc23)c1 0.84%
CCn1cc(C(=O)N2CC(C)CC(C)C2)c(=O)c2cc(S(=O)(=O)N3CCCC3)ccc21 (configuration not stated) -1.5%
Cc1cc(C)cc(C(=O)NC(CC(N)=O)c2ccc(N3CCC(N4CCCCC4)CC3)c([N+](=O)[O-])c2)c1 (configuration not stated) -0.26%
Cc1ccc(C(=O)CSc2nc3ccccc3c(=O)n2N)o1 -5.64%
CS(=O)(=O)N1CCCCC1c1cc(C(=O)NCc2ccccc2)no1 (configuration not stated) -1.92%
CC1Cc2ccccc2N1CC(=O)Nc1ccc2c(c1)OC(F)(F)O2 (configuration not stated) -17.3%
COc1ccc(Cl)cc1NC(=O)CCS(=O)(=O)c1ccc(Br)cc1 -6.29%
CCN(c1ccc2c(c1)OCO2)S(=O)(=O)c1cc(Br)cc2c1N(C(=O)C1CC1)CC2 -5.83%
CN1c2ccc(C=O)c3c(C=O)ccc(c23)N(C)C1(C)C 7.33%
C[C@H](NC(=O)C1CC(=O)N(c2ccc3c(c2)OCO3)C1)C(=O)NCc1ccco1 (some centres not stated) 10.8%
CCc1ccc(OC2(C)CCN(CCOc3ccc(C)cc3)C2)cc1 (configuration not stated) -1.92%
CCc1nc(C)cn1S(=O)(=O)c1cc([N+](=O)[O-])ccc1Cl 4.39%
Cc1cc(C)nc(NS(=O)(=O)c2ccc(N3C(=O)C4CCCCC4C3=O)cc2)n1 (configuration not stated) -6.56%
O=C(CN(c1cc(C(F)(F)F)ccc1Cl)S(=O)(=O)c1ccccc1)NCc1cccnc1 3.26%
Cc1ccc(CC(=O)N(C)CC(=O)N(CC(C)C)c2c(N)n(CC(C)C)c(=O)[nH]c2=O)cc1C -2.36%
COC(=O)[C@@H]1CCCN1C(=O)c1cc(COc2cccc3cccnc23)on1 -0.57%
CCCCCNC(=O)C(c1ccc(OC)cc1)n1c(=O)c(-c2ccccc2)nc2ccccc21 (configuration not stated) 1.61%
Cc1cc(C(=O)NCCc2ccc(Cl)cc2)n(-c2ccccc2)n1 1.98%
COc1cc(/C=C/CO)cc(OC)c1O[C@@H]1O[C@H](CO)[C@@H](O)[C@H](O)[C@H]1O -1.15%
C[C@H](NC(=O)c1[nH]cnc1C(=O)Nc1nccs1)c1ccccc1 1.59%
CCCCN(CCCC)CCNC(=O)CN1C(=O)COc2ccc(S(=O)(=O)N3CCOCC3)cc21 -1.64%
CN(C)c1cccc(C(=O)N2CCC(n3nccc3NC(=O)C3CCOC3)CC2)c1 (configuration not stated) -0.66%
O=C(Nc1ccccc1C(F)(F)F)N1CCCC1c1cccnc1 (configuration not stated) 11.2%
COc1ccc(-c2cnc3c(c2)C(=O)N([C@H](C)CO)C[C@@H](C)[C@H](CN(C)Cc2ccccc2)O3)cc1 4.36%
CCOc1ccc(NC(=S)NC(=O)/C=C/c2ccc(OC)cc2)c([N+](=O)[O-])c1 2.26%
O=C(CNc1ccc(F)cc1F)NC(=O)NCc1ccco1 -0.2%
CCCCN1C(N)=NC[C@@H]1CC1CCCCC1 10.6%
Cc1cccc(C(=O)Nc2ccc(Oc3cnccn3)cc2)c1 3.4%
CC1CCN(C(=O)CCc2nnc3ccc(NCc4ccco4)nn23)CC1 7.83%
NC(=O)C1CCN(C(=O)c2ccc(-c3ccccc3)cc2)CC1 5.48%
C=C(C)C(=O)Nc1cccc(C2=NOC3(C2)C[C@H](C(N)=O)N(C(=O)C(c2ccccc2)c2ccccc2)C3)c1 (some centres not stated) 0.12%
O=C(COc1ccc(S(=O)(=O)N2CCCCC2)cc1)NCc1ccccn1 -0.42%
Nn1c(SCC(=O)NC2CCCc3ccccc32)nnc1C1CC1 (configuration not stated) 10.4%
COc1ccc(NC(=O)CN(C)C(=O)/C=C/c2cn(Cc3ccccc3)nc2-c2cccnc2)cc1 0.58%
CC(C)(O)C#Cc1ccc(CN2CCC(CO)(CCc3ccccc3)CC2)cc1 -5.13%
Cc1cc(C)c(C)c(S(=O)(=O)Nc2ccc(O)cc2)c1C 4.3%
COc1ccc(NC(=O)ON=C2c3ccccc3-c3ccccc32)cc1 -4.58%
CC(C=Cc1ccccc1)=NNS(=O)(=O)c1ccc([N+](=O)[O-])cc1 1.47%
CC(C)C1Cc2[nH][nH]c(=O)c2C(c2ccc(Cl)cc2)O1 (configuration not stated) 4.21%
Cc1csc2ncc(C(=O)N(Cc3ccccc3)c3ccccn3)c(=O)n12 3.35%
COC(C[C@@H](O)[C@H](C)[C@H](O)COCc1ccccc1)OC -4.38%
COc1ccc(/C=C/C(=O)NC(=S)N2CCCC(C(N)=O)C2)cc1 (configuration not stated) -2.44%
COc1ccccc1-c1sc2ccccc2c1-c1ccc(Br)nc1 -7.49%
O=C(NNS(=O)(=O)c1ccc(F)cc1)c1cnccn1 -1.88%
O=S(=O)(NC1CC1)c1ccc(F)c(F)c1 7.64%
Cc1ccc(OCC(=O)c2cc(C)n(Cc3ccco3)c2C)c([N+](=O)[O-])n1 4.39%
Cc1nc([N+](=O)[O-])nn1C12CC3CC(CC(Br)(C3)C1)C2 -11.4%
